In PubChem BioAssay (EPA / NIEHS):
Inconclusive results are not listed. Calls of active or inactive are those of the source. The calls were made as follows: active = hit-call score of the fitted dose curve at least 0.9, where 1 is the maximum; inconclusive = response in the unintended direction; inactive = score below 0.9.

Read-out: HMG-CoA synthase (HMGCS2), HMGCS2 (gene 3158)
Test: CLD_HMGCS2_6hr: CellzDirect (CLD) Gene Expression Assay for HMG-CoA synthase (HMGCS2) at 6 hours (AID 2283682);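 also: actives raise HMGCS2 transcript above the 0.2% DMSO vehicle baseline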
Description: CLD_6hr is a cell-based, multiplexed-readout assay that uses hepatocyte, a human liver primary cell, with measurements taken at 6 hours after chemical dosing in a 96-well plate.CLD_HMGCS2_6hr is one of 16 assay component(s) measured or calculated from the CLD_6hr assay. It is designed to make measurements of mRNA induction, a form of inducible reporter, as detected with chemiluminescence signals by Quantitative Nuclease Protection Assay (qNPA) technology.Data from the assay component CLD_HMGCS2_6hr was analyzed at the endpoint, CLD_HMGCS2_6hr, in the positive analysis fitting direction relative to DMSO as the negative control and baseline of activity. Using a type of inducible reporter, gain-of-signal activity can be used to understand changes in the reporter gene as they relate to the gene HMGCS2. Furthermore, this assay endpoint can be referred to as a primary readout. To generalize the intended target to other relatable targets, this assay endpoint is annotated to the lyase intended target family, where subfamily is HMG-CoA synthase.
Human hepatocyte cultures were treated daily for two consecutive days with fresh dosing solutions containing appropriate concentrations of the 320 ToxCast chemicals (chemical identities were blinded to CellzDirect and other ToxCast collaborators), vehicle control (0.2% DMSO), and positive control inducers as summarized in Table 1. Due to the large number of treatment groups and chemicals examined, the ToxCast chemicals were divided into two groups (spanning two independent cultures of hepatocytes from separate donor preparations (Hu778: ToxCast plates 1 and 2; Hu776: ToxCast plates 3 and 4). Each preparation of human hepatocyte cultures was treated with respective vehicle control, medium only control, set of six positive controls/reference chemicals for the five hepatic receptor pathways, and a subset of eight of the ToxCast chemicals (indoxacarb, pyrithiobac-sodium, norflurazon, cyhalofop-butyl, methomyl, thiram, acetochlor, and propiconazole). These replicate data, coupled with internal replicates designed within the blinded ToxCast chemical library, provided additional data to evaluate interindividual differences between hepatocyte preparations and their potential impact on chemical profiles.Cell morphology and integrity were evaluated using phase-contrast microscopy as an indicator of hepatocyte cell health (Tyson & Green, 1987). Cultures for each treatment group (i.e., media, vehicle [0.2% DMSO], positive control inducers [multiple concentrations], and the ToxCast chemicals [multiple concentrations]) were observed and cell morphology was assessed relative to vehicle control cultures at each harvest time point (0, 6, 24, or 48 h). […] Images were evaluated at the conclusion of the study to assess changes in cell integrity and account for the effects of chemical exposure on uncharacteristic changes in concentration-dependent gene expression profiles. The results from these determinations of apparent cytotoxicity were annotated (yes/no) alongside the corresponding qNPA data for reference.At the conclusion of each treatment period, hepatocyte cultures (96-well) were washed with 1 volume of HBSS, lysed by addition of 25 ul ArrayPlate lysis buffer (HTG, Tucson, AZ), and 70 ul/well of Denaturation Oil, denatured by incubation at 95C for 10 min, and frozen at approximately -70C until analysis by nuclease protection assay (qNPA) (Roberts et al., 2007). For qNPA analysis, cell lysates were thawed at 50C for approximately 30 min, qNPA probes were added, and samples were incubated at 95C for 10 min to begin the detection process by denaturing the target RNA, dissociating the duplexes and secondary structure hybridization. At the conclusion of the hybridization period, S1 nuclease reagent was added to each sample to digest all nonprotected nucleotides at 50C for 60-90 min. […]

Structure (SMILES) | outcome | AC50
COC(=O)NS(=O)(=O)c1ccc(N)cc1 | inactive | 
CCCN(CC)CC1COC2(CCC(C(C)(C)C)CC2)O1 (stereo unspecified) | inactive | 
COc1ccc(-c2ccccc2)cc1NNC(=O)OC(C)C | inactive | 
CCC(C)n1c(=O)[nH]c(C)c(Br)c1=O (stereo unspecified) | inactive | 
Clc1cccc(C(Cl)(Cl)Cl)n1 | inactive | 
O=C(Nc1ccccc1-c1ccc(Cl)cc1)c1cccnc1Cl | inactive | 
Cc1ccc(N=CN(C)C=Nc2ccc(C)cc2C)c(C)c1 | inactive | 
CC1(C)C(C(=O)OC(C#N)c2cccc(Oc3ccccc3)c2)C1(C)C (stereo unspecified) | inactive | 
Cc1cnc(C2=NC(C)(C(C)C)C(=O)N2)c(C(=O)O)c1 (stereo unspecified) | inactive | 
C=C(C)CN(CC)c1c([N+](=O)[O-])cc(C(F)(F)F)cc1[N+](=O)[O-] | inactive | 
CCN(CC)c1nc(C)cc(OP(=S)(OC)OC)n1 | inactive | 
CC1(C)CON(Cc2ccccc2Cl)C1=O | inactive | 
CCNC(=O)NC(=O)C(C#N)=NOC | inactive | 
COC(=O)NC(=S)Nc1ccccc1NC(=S)NC(=O)OC | inactive | 
Nc1cnn(-c2ccccc2)c(=O)c1Cl | inactive | 
C=CCOC(=O)C(C)(C)OC(=O)c1cc(-n2c(=O)cc(C(F)(F)F)n(C)c2=O)ccc1Cl | inactive | 

Structure (SMILES) | outcome | AC50
CCNP(=S)(OC)O/C(C)=C/C(=O)OC(C)C (stereo unspecified) | inactive | 
CCOc1cc(C(C)(C)C)ccc1C1COC(c2c(F)cccc2F)=N1 (stereo unspecified) | inactive | 
CC(C)N1C(=O)c2ccccc2NS1(=O)=O |  | 7.35 nM (active)
CS(=O)(=O)c1cc(C(F)(F)F)ccc1C(=O)c1cnoc1C1CC1 |  | 3970 nM (active)
Nc1c(Cl)c(Cl)nc(C(=O)O)c1Cl | inactive | 
O=c1n(Cl)c(=O)n(Cl)c(=O)n1Cl | inactive | 
CCOc1nc(F)cc2nc(S(=O)(=O)Nc3c(Cl)cccc3Cl)nn12 | inactive | 
CC1(C)C(C=C(Cl)Cl)C1C(=O)OC(C#N)c1cccc(Oc2ccccc2)c1 (stereo unspecified) | inactive | 
CCSC(=O)N1CCCCCC1 | inactive | 
COc1cc(OC)nc(NC(=O)NS(=O)(=O)c2ncccc2OCC(F)(F)F)n1 | inactive | 
N#Cc1c[nH]cc1-c1cccc2c1OC(F)(F)O2 | inactive | 
Cn1c(-c2ccccc2)cc(-c2ccccc2)[n+]1C | inactive | 
COCC(=O)N(c1c(C)cccc1C)C(C)C(=O)OC (stereo unspecified) | inactive | 
CCOC(=O)C(C)OC(=O)c1cc(Oc2ccc(C(F)(F)F)cc2Cl)ccc1[N+](=O)[O-] (stereo unspecified) |  | 24.1 nM (active)
CSC(=O)c1c(C(F)F)nc(C(F)(F)F)c(C(=O)SC)c1CC(C)C | inactive | 
